In PubChem BioAssay (NCATS):
Results filed as inconclusive are left out. Where a call stands in place of a potency, no number is given. The source made the active and inactive calls. The call rests on the fitted dose curve; in most records, active means well fitted inhibition curve with a large enough effect; inconclusive means small, poorly fitted or top-dose-only effect; inactive means no such curve, though single readings can be large or run the other way.

target: Retinaldehyde dehydrogenase 3 (Homo sapiens) (UniProt P47895); test: qHTS for Inhibitors of the Aldehyde Dehydrogenase Family (ALDH1A3) Primary screen (AID 2061315); settings: ALDH inhibition qHTS; series mostly up to 56 µM

Row | Structure (SMILES) | Potency
1 | Cc1ccc(OCCn2c(CCNC(=O)C3CCCCCC3)nc3ccccc32)cc1 | inactive
2 | Cc1nc(NC2CCCCC2)c2nc(-c3ccccc3)n(CCN(C)C)c2n1 | inactive
3 | COc1ccc(C2Nc3ccccc3C(=O)N2Cc2cccs2)cc1COc1c(C)cccc1C (configuration not stated) | inactive
4 | O=C1CCCC2=C1C(c1[nH]ncc1Cl)NC(=NCCc1cccnc1)N2 (configuration not stated) | inactive
5 | Cc1ccc(OCCn2c(CCNC(=O)CCc3ccccc3Br)nc3ccccc32)cc1 | inactive
6 | CCCn1c(C)nc2c(NCCCCN(CC)CC)nc(C)nc21 | inactive
7 | O=C(Nc1nc(-c2ccccc2)cs1)c1ccncc1NS(=O)(=O)c1ccc(F)cc1Cl | inactive
8 | CCCCCn1ncc2c3sc(C)cc3n(C)c2c1=O | inactive
9 | NC(=O)c1cccc(C[C@H](C(=O)O)N2C(=O)c3ccc(C(=O)O)cc3C2=O)c1 | inactive
10 | C=CCNc1oc(-c2cccc(F)c2)nc1C#N | inactive
11 | Nc1ccc(-c2ccc(NC(=O)c3cccs3)cn2)cc1 | inactive
12 | O=C(O)c1ccc2c(c1)C(=O)N([C@@H](Cc1ccc(O)cc1)C(=O)O)C2=O | inactive
13 | O=C(Nc1ccc(-c2nc3ccccc3[nH]2)cc1)c1ccncc1 | inactive
14 | O=C(NCc1ccccc1)Nc1ncnc2c1C(c1ccccc1)c1c(ccc3ccccc13)O2 (configuration not stated) | inactive
15 | Cc1nc(NCc2ccccc2)c2nc(-c3ccccc3)n(CCN3CCCCC3)c2n1 | inactive
16 | O=C(O)c1ccc2c(c1)C(=O)N([C@H](Cc1ccc(C(F)(F)F)cc1)C(=O)O)C2=O | inactive
17 | C[C@@H]1CN(S(=O)(=O)c2c(F)cccc2F)CCN1S(=O)(=O)c1ccc2c(c1)OCCO2 | inactive
